# Source: PubChem BioAssay (EPA / NIEHS)
# Records with an inconclusive call do not appear. Some compounds were tested as several samples or in several runs, with calls that do not always agree. Activity calls are given as the source filed them. Rule for the calls, unless noted: active = hit-call score of the fitted dose curve at least 0.9, where 1 is the maximum; inconclusive = response in the unintended direction; inactive = score below 0.9.
# Assays:
# [1] = CEETOX_H295R_MTT_cell_viability: Viability Assessment in the CeeTox HT-H295R MTT Assay (AID 2283718; active = hit-call score of the fitted dose curve at least 0.9, where 1 is the maximum; inactive = score below 0.9;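 for AC50: curve fitted both ways so AC50 may mark viability loss or gain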)
# How it was run: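 MTT reduction (0.5 mg/ml, 4 h at 37 C; absorbance at 570 and 650 nm) gave viability as background-corrected percent change versus controls. H295R cells had 48 h forskolin (10 uM) prestimulation, then 48 h chemical exposure at 0.1% DMSO.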
# [2] = Tanguay_ZF_120hpf_ActivityScore_legacy: (Legacy) Oregon State University Tanguay Lab 120 Hour Post-fertilization zebrafish Assay Score for Activity (AID 2283742);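 for AC50: dechorionated Tropical 5D wild-type zebrafish embryos held singly per well; static exposure from 6 hpf until 120 hpf at 28 °C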
# How it was run: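 Embryos are staged, enzymatically dechorionated at 4 hpf, placed individually at 6 hpf, then held in test chemical (0.64% DMSO) at 28C until 120 hpf. Mortality and malformations are scored by brightfield, with non-mortality endpoints skipped for dead embryos.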
# [3] = ACEA_AR_agonist_AUC_viability: ACEA Biosciences xCELLigence Real-Time Cell Analysis on Androgen Receptor Agonism for Viability (AID 2283775);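 for AC50: viability read 80 hours after compound addition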
# How it was run: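 Read-out is area under the impedance curve at 80 h post-dose in 22Rv1 cells, with DMSO as baseline and signal loss taken as reduced viability. Compounds ran in duplicate from 100 uM final.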
# [4] = ACEA_AR_antagonist_AUC_viability: ACEA Biosciences xCELLigence Real-Time Cell Analysis on Androgen Receptor Antagonism for Viability (AID 2283776);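 note: 22Rv1 human prostate cancer cells growing on impedance electrode plates; area under impedance growth curve at 80 h after dosing as viability; hits lower the growth signal relative to DMSO meaning cytotoxicity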
# How it was run: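 Impedance read-out (RT-CES): area under growth curve at 80 h post-dose, loss of signal scored vs DMSO baseline. 22Rv1 cells; 8-pt 1:4 series, top 100 uM final, ≤0.5% DMSO; biological duplicate.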
# [5] = STM_H9_OrnCyssISnorm_ratio: Stemina devTOX quickPredict H9 human embryonic stem cell (hESC)-based Assay for Ornithine (ORN):Cystine (CYSS) Ratio (AID 2283714)
# How it was run: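 Steps: H9 hESCs in pluripotent state dosed 72h, medium plus compound renewed every 24h; conditioned medium from the final 24h deproteinized in 40% acetonitrile; ORN and CYSS quantified by UPLC-HRMS with C13 spike-ins; ratio relative to vehicle.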
# [6] = system: zebrafish Androgen Receptor (AR), gene 100005148; assay: ATG_zfAR_XSP1: Attagene TRANS-FACTORIAL Multi-Species (XSP1) HepG2 Assay for zebrafish Androgen Receptor (AR) (AID 2283771)
# How it was run: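 HepG2 cells were transiently transfected with a zebrafish AR-GAL4 reporter system and partially stimulated with 3 nM 6-alpha-fluorotestosterone. Reporter mRNA was measured after 24 h dosing by RT-PCR with capillary electrophoresis, and gain-of-signal was fitted relative to DMSO.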
# [7] = target: zebrafish Estrogen Receptor (ESR1), esr1 (gene 259252) (UniProt P57717); assay: ATG_zfER1_XSP1: Attagene TRANS-FACTORIAL Multi-Species (XSP1) HepG2 Assay for zebrafish Estrogen Receptor (ESR1) (AID 2283772)
# Sequence of zebrafish Estrogen Receptor (ESR1), esr1 (gene 259252) (P57717 whole entry, looked up, the tested form may be a part): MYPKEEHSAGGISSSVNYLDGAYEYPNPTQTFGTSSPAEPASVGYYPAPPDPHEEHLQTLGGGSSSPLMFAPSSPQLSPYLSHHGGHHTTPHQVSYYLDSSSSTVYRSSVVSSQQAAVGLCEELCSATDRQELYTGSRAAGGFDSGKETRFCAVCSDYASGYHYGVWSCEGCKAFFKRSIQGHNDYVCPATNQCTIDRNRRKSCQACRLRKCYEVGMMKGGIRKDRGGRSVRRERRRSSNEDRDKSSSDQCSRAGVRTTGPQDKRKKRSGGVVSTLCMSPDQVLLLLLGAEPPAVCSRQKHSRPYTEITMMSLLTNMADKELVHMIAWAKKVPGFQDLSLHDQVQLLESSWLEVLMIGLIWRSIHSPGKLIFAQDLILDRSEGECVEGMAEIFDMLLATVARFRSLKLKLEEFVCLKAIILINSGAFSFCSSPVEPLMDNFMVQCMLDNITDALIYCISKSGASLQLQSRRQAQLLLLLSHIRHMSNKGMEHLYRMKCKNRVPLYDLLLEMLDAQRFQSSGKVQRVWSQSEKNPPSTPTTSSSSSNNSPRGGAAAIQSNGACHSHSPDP
# How it was run: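 Reporter mRNA induction, gauged via RT-PCR/capillary electrophoresis fluorescence relative to DMSO controls, in HepG2 cells transiently carrying GAL4-UAS reporter units; 24 h dosing.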
# [8] = system: zebrafish Estrogen Receptor (ESR2B), gene 317733; assay: ATG_zfER2b_XSP1: Attagene TRANS-FACTORIAL Multi-Species (XSP1) HepG2 Assay for zebrafish Estrogen Receptor (ESR2B) (AID 2283773)
# How it was run: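 Gain-of-signal endpoint relative to DMSO: reporter transcript levels quantified by RT-PCR and capillary electrophoresis after 24 h compound exposure of HepG2 cells expressing a zebrafish ER2b-Gal4 chimera.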
# [9] = system: frog Estrogen Receptor (ESR2), gene 100174814; assay: ATG_frER2_XSP1: Attagene TRANS-FACTORIAL Multi-Species (XSP1) HepG2 Assay for frog Estrogen Receptor (ESR2) (AID 2283774)
# How it was run: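 Transactivation of an exogenous receptor-Gal4 fusion is tracked in transfected HepG2 cells via induced reporter transcript levels. After 24 h treatment, RT-PCR with capillary electrophoresis quantifies signal gain over DMSO.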
# [10] = system: frog Estrogen Receptor (ESR1), gene 398734; assay: ATG_frER1_XSP1: Attagene TRANS-FACTORIAL Multi-Species (XSP1) HepG2 Assay for frog Estrogen Receptor (ESR1) (AID 2283777)
# How it was run: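 Human hepatoma HepG2 cells carried transiently transfected multiplexed Gal4-driven reporters and were exposed to test chemicals for 24 hours. Transcripts were quantified by fluorescent RT-PCR with capillary electrophoresis, referenced to DMSO.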
# [11] = system: zebrafish Estrogen Receptor (ESR2A), gene 317734; assay: ATG_zfER2a_XSP1: Attagene TRANS-FACTORIAL Multi-Species (XSP1) HepG2 Assay for zebrafish Estrogen Receptor (ESR2A) (AID 2283778)
# How it was run: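 Cells were transfected, dosed for 24 h, then total RNA was isolated. After oligo(dT) reverse transcription, reporter sequences were amplified, FAM-labelled by primer extension, digested with HpaI and sized by capillary electrophoresis; DMSO served as baseline.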
# [12] = target: chicken Estrogen Receptor (ESR1), ESR1 (gene 396099) (UniProt P06212); assay: ATG_chERa_XSP1: Attagene TRANS-FACTORIAL Multi-Species (XSP1) HepG2 Assay for chicken Estrogen Receptor (ESR1) (AID 2283779)
# Sequence of chicken Estrogen Receptor (ESR1), ESR1 (gene 396099) (P06212 whole entry, looked up, the tested form may be a part): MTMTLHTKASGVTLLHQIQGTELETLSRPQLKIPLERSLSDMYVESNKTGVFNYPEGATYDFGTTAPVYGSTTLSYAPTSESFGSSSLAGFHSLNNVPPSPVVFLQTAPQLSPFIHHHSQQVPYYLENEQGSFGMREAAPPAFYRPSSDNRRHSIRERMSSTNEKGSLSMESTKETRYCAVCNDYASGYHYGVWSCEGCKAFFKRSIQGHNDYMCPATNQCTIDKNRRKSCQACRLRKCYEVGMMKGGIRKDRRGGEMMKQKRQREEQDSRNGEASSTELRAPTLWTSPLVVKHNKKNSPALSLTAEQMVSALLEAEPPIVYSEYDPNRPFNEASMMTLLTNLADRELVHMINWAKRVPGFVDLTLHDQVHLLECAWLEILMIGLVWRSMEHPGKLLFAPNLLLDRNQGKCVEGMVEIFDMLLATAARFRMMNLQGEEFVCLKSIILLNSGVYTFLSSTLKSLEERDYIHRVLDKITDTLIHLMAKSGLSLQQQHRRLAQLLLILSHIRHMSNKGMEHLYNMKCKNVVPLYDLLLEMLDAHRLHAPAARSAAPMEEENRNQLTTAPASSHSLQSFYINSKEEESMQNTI
# How it was run: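 Human liver HepG2, transient MRTU transfection (NR-Gal4 chimeras, GAL4-UAS reporters); 24 h compound exposure; 3 nM 6-alpha-fluorotestosterone in medium. Total RNA → RT-PCR → 6-FAM primer extension → HpaI → CE. Positive direction vs DMSO baseline.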
smiles,measurement,setting,value
Cc1cccc(C)c1N,outcome,[1],inactive
same,outcome,[2],inactive
same,outcome,[3],inactive
c1cc2ccc3cccc4ccc(c1)c2c34,outcome,[1],inactive
same,outcome,[2],inactive
same,outcome,[3],inactive
same,AC50,[4],21.4 µM (active)
O=C(O)C(F)(F)C(F)(F)C(F)(F)C(F)(F)C(F)(F)C(F)(F)C(F)(F)C(F)(F)C(F)(F)F,outcome,[1],inactive
same,outcome,[2],inactive
same,AC50,[3],71.7 µM (active)
same,AC50,[4],67.3 µM (active)
O=NN(c1ccccc1)c1ccccc1,outcome,[5],inactive
same,outcome,[2],inactive
same,outcome,[3],inactive
same,outcome,[4],inactive
CC1=C2C[C@H]3[C@@H](CC=C4C[C@@H](O)CC[C@@]43C)[C@@H]2CC[C@]12O[C@@H]1C[C@H](C)CN[C@H]1[C@H]2C,outcome,[5],inactive
same,outcome,[1],inactive
same,AC50,[2],44.8 µM (active)
same,outcome,[3],inactive
same,outcome,[4],inactive
CCSC(=O)N(CC)C1CCCCC1,AC50,[5],35.2 µM (active)
same,outcome,[1],inactive
same,outcome,[2],inactive
same,outcome,[4],inactive
CO/C=C(/C(=O)OC)c1ccccc1COc1cccc(C(F)(F)F)n1,outcome,[5],inactive
same,AC50,[2],28.7 µM (active)
same,AC50,[3],50 µM (active)
same,AC50,[4],50 µM (active)
Clc1ccc(C(Cl)(Cl)Cl)cc1,AC50,[5],86.5 µM (active)
same,outcome,[2],inactive
same,outcome,[3],inactive
same,outcome,[4],inactive
Clc1ccc(C(c2ccccc2Cl)C(Cl)(Cl)Cl)cc1 (stereo unspecified),AC50,[5],69.9 µM (active)
same,outcome,[1],inactive
same,outcome,[2],inactive
same,outcome,[6],inactive
same,AC50,[7],2.48 µM (active)
same,AC50,[8],0.752 µM (active)
same,AC50,[9],0.674 µM (active)
same,AC50,[3],8.75 µM (active)
same,AC50,[4],12.8 µM (active)
same,AC50,[10],0.389 µM (active)
same,AC50,[11],0.679 µM (active)
same,AC50,[12],0.291 µM (active)
CCCCCCOC(=O)c1ccccc1C(=O)OCCCCCC,AC50,[5],3.69 µM (active)
same,AC50,[1],25.5 µM (active)
same,outcome,[1],inactive
same,outcome,[2],inactive
same,AC50,[3],43.5 µM (active)
same,AC50,[4],50 µM (active)
ClC1=C(Cl)[C@]2(Cl)[C@@H]3[C@H]4C[C@H]([C@@H]5O[C@H]45)[C@@H]3[C@@]1(Cl)C2(Cl)Cl,AC50,[5],72.4 µM (active)
same,AC50,[1],4.96 µM (active)
same,AC50,[3],24.1 µM (active)
same,AC50,[4],22.5 µM (active)
Cc1cc(O)ccc1Cl,outcome,[5],inactive
same,outcome,[1],inactive
same,outcome,[2],inactive
same,outcome,[3],inactive
same,outcome,[4],inactive
Cc1ccccc1CO[C@@H]1C[C@@]2(C(C)C)CC[C@]1(C)O2,outcome,[1],inactive
same,outcome,[2],inactive
same,AC50,[3],76.7 µM (active)
same,AC50,[4],63.6 µM (active)
CCNc1nc(NC(C)C)nc(SC)n1,AC50,[5],33.3 µM (active)
same,outcome,[1],inactive
same,AC50,[2],76.9 µM (active)
same,outcome,[3],inactive
same,outcome,[4],inactive
CCCCCCCCOC(=O)c1ccccc1C(=O)OCCCCCCCC,outcome,[5],inactive
same,outcome,[1],inactive
same,outcome,[2],inactive
same,outcome,[3],inactive
same,outcome,[4],inactive
C=CC(=O)NCNC(=O)C=C,AC50,[5],73.2 µM (active)
same,outcome,[2],inactive
same,outcome,[3],inactive
same,outcome,[4],inactive
CCCCCCCCCC[N+](C)(C)CCCCCCCCCC,AC50,[5],1.94 µM (active)
same,AC50,[2],39.7 µM (active)
same,AC50,[3],3.81 µM (active)
same,AC50,[4],6.84 µM (active)
